# Source: PubChem BioAssay AID1159580 (chemical genetic matrix, 2015)
# Values joined by “and” are separate entries in the source; they are usually repeats but may differ in a detail not shown here. Equal entries are not always repeated. The campaign covered roughly 5,500 compounds. About 2,000 (36%) were called active. About 18% were inconclusive and are not listed. No stated cut-off is given here; in the data, active means normalized growth mostly below about 0.91 (no sharp cut-off); inconclusive means no clear call, values can overlap the other calls; inactive means mostly above about 0.92. The list shows a part of the results.
# Assay: chemical genetic growth profiling, strain panel (AID 1159580);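 further: tested at 20 µM; growth read once vehicle control cultures reached saturation at 30 °C; 1 = growth at the plate median or of vehicle wells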
# Details: S. cerevisiae deletion strains, growth OD
compound,measurement,setting,value
N#Cc1c(Cl)c(Cl)c(Cl)c(C#N)c1Cl,normalized growth,"locus YAL013W, strain DEP1, stronger effect = lower value",1 (inactive)
same,normalized growth,"locus YAL021C, strain ccr4, stronger effect = lower value",0.0842 (active)
same,normalized growth,"locus YAL026C, strain drs2, stronger effect = lower value",0.0831 (active)
same,normalized growth,"locus YAL030W, strain snc1, stronger effect = lower value",0.0677 (active)
same,normalized growth,"locus YBL061C, strain skt5, stronger effect = lower value",0.0748 (active)
same,normalized growth,"locus YBR009C, strain hhf1, stronger effect = lower value",0.0742 (active)
same,normalized growth,"locus YBR021W, strain FUR4, stronger effect = lower value",0.953 (inactive)
same,normalized growth,"locus YBR023C, strain chs3, stronger effect = lower value",0.0756 (active)
same,normalized growth,"locus YBR171W, strain sec66, stronger effect = lower value",0.0931 (active)
same,normalized growth,"locus YBR229C, strain ROT2, stronger effect = lower value",0.991 (inactive)
same,normalized growth,"locus YBR231C, strain swc5, stronger effect = lower value",0.077 (active)
same,normalized growth,"locus YBR279W, strain paf1, stronger effect = lower value",0.0631 (active)
same,normalized growth,"locus YCL011C, strain gbp2, stronger effect = lower value",0.0716 (active)
same,normalized growth,"locus YCL016C, strain dcc1, stronger effect = lower value",0.0812 (active)
same,normalized growth,"locus YCL029C, strain bik1, stronger effect = lower value",0.976 (inactive)
same,normalized growth,"locus YCL061C, strain MRC1, stronger effect = lower value",0.078 (active)
same,normalized growth,"locus YCL069W, strain vba3, stronger effect = lower value",0.0768 (active)
same,normalized growth,"locus YCR088W, strain abp1, stronger effect = lower value",0.0707 (active)
same,normalized growth,"locus YDL005C, strain med2, stronger effect = lower value",0.0898 (active)
same,normalized growth,"locus YDL035C, strain GPR1, stronger effect = lower value",1 (inactive)
same,normalized growth,"locus YDL040C, strain nat1, stronger effect = lower value",0.0666 (active)
same,normalized growth,"locus YDL074C, strain BRE1, stronger effect = lower value",1.01 (inactive)
same,normalized growth,"locus YDL101C, strain DUN1, stronger effect = lower value",1 (inactive)
same,normalized growth,"locus YDL134C, strain PPH21, stronger effect = lower value",0.992 (inactive)
same,normalized growth,"locus YDL185W, strain tfp1, stronger effect = lower value",0.951 (inactive)
same,normalized growth,"locus YDL192W, strain arf1, stronger effect = lower value",0.984 (inactive)
same,normalized growth,"locus YDR001C, strain nth1, stronger effect = lower value",0.071 (active)
same,normalized growth,"locus YDR069C, strain doa4, stronger effect = lower value",0.0807 (active)
same,normalized growth,"locus YDR101C, strain arx1, stronger effect = lower value",0.986 (inactive)
same,normalized growth,"locus YDR137W, strain rgp1, stronger effect = lower value",0.106 (active)
same,normalized growth,"locus YDR150W, strain NUM1, stronger effect = lower value",1.01 (inactive)
same,normalized growth,"locus YDR159W, strain sac3, stronger effect = lower value",0.113 (active)
same,normalized growth,"locus YDR162C, strain NBP2, stronger effect = lower value",1.01 (inactive)
same,normalized growth,"locus YDR195W, strain ref2",0.161 (active)
same,normalized growth,"locus YDR297W, strain sur2, stronger effect = lower value",0.0715 (active)
same,normalized growth,"locus YDR318W, strain mcm21, stronger effect = lower value",0.975 (inactive)
same,normalized growth,"locus YDR334W, strain swr1, stronger effect = lower value",0.0727 (active)
same,normalized growth,"locus YDR335W, strain msn5, stronger effect = lower value",0.0699 (active)
same,normalized growth,"locus YDR388W, stronger effect = lower value",0.97 (inactive)
same,normalized growth,"locus YDR392W, strain spt3, stronger effect = lower value",0.0937 (active)
same,normalized growth,"locus YDR502C, strain sam2, stronger effect = lower value",0.996 (inactive)
same,normalized growth,"locus YEL003W, strain gim4, stronger effect = lower value",0.0699 (active)
same,normalized growth,"locus YEL037C, strain rad23, stronger effect = lower value",0.0662 (active)
same,normalized growth,"locus YEL061C, strain CIN8 (second series), stronger effect = lower value",0.0687 (active)
same,normalized growth,"locus YEL061C, strain CIN8, stronger effect = lower value",1 (inactive)
same,normalized growth,"locus YER015W, strain faa2, stronger effect = lower value",0.078 (active)
same,normalized growth,"locus YER016W, strain bim1, stronger effect = lower value",0.0769 (active)
same,normalized growth,"locus YER110C, stronger effect = lower value",0.976 (inactive)
same,normalized growth,"locus YER111C, strain swi4, stronger effect = lower value",0.0874 (active)
same,normalized growth,"locus YER155C, strain BEM2 (second series), stronger effect = lower value",0.108 (active)
same,normalized growth,"locus YER155C, strain BEM2, stronger effect = lower value",0.993 (inactive)
same,normalized growth,"locus YER167W, strain BCK2, stronger effect = lower value",0.993 (inactive)
same,normalized growth,"locus YFR010W, strain ubp6, stronger effect = lower value",0.0828 (active)
same,normalized growth,"locus YGL078C, strain dbp3, stronger effect = lower value",0.983 (inactive)
same,normalized growth,"locus YGL086W, strain mad1, stronger effect = lower value",0.976 (inactive)
same,normalized growth,"locus YGL167C, strain pmr1, stronger effect = lower value",0.0894 (active)
same,normalized growth,"locus YGL173C, strain kem1, stronger effect = lower value",0.084 (active)
same,normalized growth,"locus YGL227W, strain vid30, stronger effect = lower value",0.0779 (active)
same,normalized growth,"locus YGL240W, strain doc1, stronger effect = lower value",0.0947 (active)
same,normalized growth,"locus YGL248W, strain PDE1, stronger effect = lower value",0.994 (inactive)
same,normalized growth,"locus YGL253W, strain hxk2, stronger effect = lower value",0.0661 (active)
same,normalized growth,"locus YGR078C, strain PAC10, stronger effect = lower value",1.01 (inactive)
same,normalized growth,"locus YGR135W, strain pre9, stronger effect = lower value",0.998 (inactive)
same,normalized growth,"locus YGR229C, strain SMI1, stronger effect = lower value",1 (inactive)
same,normalized growth,"locus YGR252W, strain gcn5, stronger effect = lower value",0.932 (inactive)
same,normalized growth,"locus YHR013C, strain ard1, stronger effect = lower value",0.114 (active)
same,normalized growth,"locus YHR027C, strain rpn1, stronger effect = lower value",0.0746 (active)
same,normalized growth,"locus YHR030C, strain SLT2, stronger effect = lower value",0.992 (inactive) and 0.126 (active)
same,normalized growth,"locus YHR079C, strain IRE1 (second series), stronger effect = lower value",0.98 (inactive)
same,normalized growth,"locus YHR079C, strain IRE1, stronger effect = lower value",0.142 (active)
same,normalized growth,"locus YHR094C, strain hxt1, stronger effect = lower value",0.979 (inactive)
same,normalized growth,"locus YHR129C, strain ARP1, stronger effect = lower value",1 (inactive)
same,normalized growth,"locus YHR142W, strain chs7, stronger effect = lower value",0.0874 (active)
same,normalized growth,"locus YHR200W, strain rpn10, stronger effect = lower value",0.973 (inactive)
same,normalized growth,"locus YIL066C, strain RNR3, stronger effect = lower value",0.989 (inactive)
same,normalized growth,"locus YIL073C, strain SPO22, stronger effect = lower value",0.969 (inactive)
same,normalized growth,"locus YIL125W, strain kgd1, stronger effect = lower value",0.98 (inactive)
same,normalized growth,"locus YIR030C, strain dcg1, stronger effect = lower value",0.976 (inactive)
same,normalized growth,"locus YJL092W, strain hpr5, stronger effect = lower value",0.0707 (active)
same,normalized growth,"locus YJL095W, strain BCK1 (second series), stronger effect = lower value",0.0749 (active)
same,normalized growth,"locus YJL095W, strain BCK1, stronger effect = lower value",1 (inactive) and 0.151 (active)
same,normalized growth,"locus YJL115W, strain asf1, stronger effect = lower value",0.0849 (active)
same,normalized growth,"locus YJL129C, strain trk1, stronger effect = lower value",0.106 (active)
same,normalized growth,"locus YJL134W, strain LCB3, stronger effect = lower value",0.998 (inactive)
same,normalized growth,"locus YJL154C, strain vps35, stronger effect = lower value",0.07 (active)
same,normalized growth,"locus YJL164C, strain tpk1, stronger effect = lower value",0.0766 (active)
same,normalized growth,"locus YJL166W, strain qcr8, stronger effect = lower value",0.0732 (active)
same,normalized growth,"locus YJL168C, strain set2, stronger effect = lower value",0.985 (inactive)
same,normalized growth,"locus YJL187C, strain SWE1 (second series), stronger effect = lower value",0.994 (inactive)
same,normalized growth,"locus YJR043C, strain POL32, stronger effect = lower value",0.994 (inactive)
same,normalized growth,"locus YJR066W, strain TOR1, stronger effect = lower value",-0.00264 (active)
